Laboratory results: PubChem BioAssay (NCI)
This is part of a sample that, as a whole, favours compounds with a hit. Of some 83,000 tested, about 20% had one in any assay.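 Cells were grown in 96-well plates and exposed to the test compound at a single concentration for 48 hours; results are reported as percent growth, with values below 10 considered active.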 Values without a mark were called inactive. Calls of active or inactive are those of the source.

Key:
Experiment in all cases: NCI-60 one-dose screen, 48 h (100 = growth as untreated, 0 = no growth, -100 = all killed)
[1] = tested on: A549/ATCC NSCLC; settings: 10 µM unless noted
[2] = tested on: DU-145 prostate; settings: 10 µM unless noted
[3] = tested on: K-562 leukemia; settings: 10 µM unless noted
[4] = tested on: RXF 393 renal; settings: 10 µM unless noted
[5] = tested on: UACC-257 melanoma; settings: 10 µM unless noted
[6] = tested on: HT29 colon; settings: 10 µM unless noted
[7] = tested on: SNB-75 CNS; settings: 10 µM unless noted
[8] = tested on: PC-3 prostate; settings: 10 µM unless noted
[9] = tested on: SK-MEL-5 melanoma; settings: 10 µM unless noted
[10] = tested on: UACC-62 melanoma; settings: 10 µM unless noted
[11] = tested on: SK-MEL-2 melanoma; settings: 10 µM unless noted
[12] = tested on: ACHN renal; settings: 10 µM unless noted
[13] = tested on: A498 renal; settings: 10 µM unless noted
[14] = tested on: HL-60(TB) leukemia; settings: 10 µM unless noted
[15] = tested on: MOLT-4 leukemia; settings: 10 µM
[16] = tested on: OVCAR-8 ovarian; settings: 10 µM unless noted
[17] = tested on: OVCAR-5 ovarian; settings: 10 µM unless noted
[18] = tested on: HS 578T breast; settings: 10 µM unless noted
[19] = tested on: NCI/ADR-RES ovarian; settings: 10 µM unless noted
[20] = tested on: T-47D breast; settings: 10 µM unless noted

Row | SMILES | growth [1] | growth [2] | growth [3] | growth [4] | growth [5] | growth [6] | growth [7] | growth [8] | growth [9] | growth [10] | growth [11] | growth [12] | growth [13] | growth [14] | growth [15] | growth [16] | growth [17] | growth [18] | growth [19] | growth [20]
1 | ClCCN(CCCl)c1nc(Cl)c(C2CC(c3ccc(Cl)cc3)=NN2c2cc(Cl)cc(Cl)c2)s1 (centres undefined) | 97.7% | 116% | 91.7% | 119% | 94.4% | 94.4% | 97.7% | 93.6% | 115% | 82.7% | 96.3% | 106% | 101% | 104% | 95% | 99.1% | 108% | 89.7% | 114% | 98.8%
2 | COc1cc(/C=C\c2cc(OC)c(OC)c(OC)c2)cc(N/C=C\C(=O)c2ccc(OC(F)(F)F)cc2)c1OC | 19.4% | 14.4% | 4.67% (active) | – | 51.1% | -36.6% (active) | -8.84% (active) | 42.6% | 27.6% | – | -13.4% (active) | 43% | -1.24% (active) | 11% | 34.6% | 30% | 44.2% | 29.4% | 5.87% (active) | 37.9%
3 | c1ccc2nc(OCCN3CC3)ccc2c1 | 74.1% | 98.6% | 26.8% | 59.1% | 59% | 43.8% | 77% | – | 98.6% | 79.3% | 96.3% | 88% | 102% | 72.7% | 34% | 78.2% | 86.2% | 98.3% | 89.2% | 80.3%
4 | O=C1NC(=O)C(Cc2ccccc2)(Cc2ccccc2)C(=O)N1 | 104% | 115% | 86.7% | 113% | 108% | 104% | 89.3% | 105% | 109% | 95.1% | 104% | 114% | 104% | 89.4% | 100% | 106% | 110% | 109% | 113% | –
5 | O=CC(Br)C(Br)c1ccccc1 (centres undefined) | 97.6% | 77% | 41.2% | 86.8% | 93.8% | 71.4% | 92.6% | 94.7% | 89.9% | 87.4% | 112% | 86.2% | 102% | 26.3% | 16.6% | 85.6% | 98% | 97.2% | 100% | 37.2%
6 | C1CNC2CCCC2C1 (centres undefined) | 110% | 107% | 112% | 93.1% | 106% | 102% | 86.3% | 101% | 96.7% | 108% | 106% | 103% | 107% | 117% | 116% | 106% | 103% | 111% | 109% | 108%
7 | CCN(CC)c1ccc(C=C2C(=O)NC(=S)NC2=O)cc1 | 89.2% | 98.8% | 78% | -22.3% (active) | 91.3% | 92.2% | 75.8% | – | 93.4% | 85.9% | 98.1% | 95.7% | 97.5% | 42.7% | 81% | 93% | 95.1% | 88.6% | 100% | 78%
8 | C=CCN1C(=O)C(CC)(CCC(C)C)C(=O)NC1=S (centres undefined) | 98.7% | 105% | 99.8% | 107% | 89.5% | 103% | 96.8% | 91.7% | 105% | 92.2% | 117% | 110% | 112% | 101% | 96.6% | 99.4% | 112% | – | 106% | 113%
